Here are results for five compounds from PubChem BioAssay.

A short description of assay [1]: anti-His antibody binders, primary screen, artefact control for SMM control protein annotation, biochemical, small-molecule microarray, 635 nm fluorescence (AID 1128).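 Also: score merges feature fluorescence with signal-to-noise for each printed compound spot.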 The note with it: anti-His Alexa647 antibody binding, higher = more signal.
The test system of assay [2] is Human papillomavirus type 1a E7 protein (residues 1-88). As to the kind of experiment: HPV1a E7 small-molecule binders, primary screen, biochemical, small-molecule microarray, residues 1-88, 635 nm (AID 1129). Conditions: small-molecule microarray binding, fluorescence 635 nm; higher = more signal.
For assay [3], the target named is Focal adhesion kinase 1 (Homo sapiens) (UniProt Q05397). In words: small-molecule microarray binders of FAK, primary screen, biochemical, 635/667 nm fluorescence, BSA, DTT (AID 1130).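 Also: composite of spot emission at 667 nm and signal to noise over triplicate slides.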 Conditions: PTK2 binding, 635 nm fluorescence, higher = more signal.
Sequence of Focal adhesion kinase 1 (Homo sapiens) (Q05397 whole entry, looked up): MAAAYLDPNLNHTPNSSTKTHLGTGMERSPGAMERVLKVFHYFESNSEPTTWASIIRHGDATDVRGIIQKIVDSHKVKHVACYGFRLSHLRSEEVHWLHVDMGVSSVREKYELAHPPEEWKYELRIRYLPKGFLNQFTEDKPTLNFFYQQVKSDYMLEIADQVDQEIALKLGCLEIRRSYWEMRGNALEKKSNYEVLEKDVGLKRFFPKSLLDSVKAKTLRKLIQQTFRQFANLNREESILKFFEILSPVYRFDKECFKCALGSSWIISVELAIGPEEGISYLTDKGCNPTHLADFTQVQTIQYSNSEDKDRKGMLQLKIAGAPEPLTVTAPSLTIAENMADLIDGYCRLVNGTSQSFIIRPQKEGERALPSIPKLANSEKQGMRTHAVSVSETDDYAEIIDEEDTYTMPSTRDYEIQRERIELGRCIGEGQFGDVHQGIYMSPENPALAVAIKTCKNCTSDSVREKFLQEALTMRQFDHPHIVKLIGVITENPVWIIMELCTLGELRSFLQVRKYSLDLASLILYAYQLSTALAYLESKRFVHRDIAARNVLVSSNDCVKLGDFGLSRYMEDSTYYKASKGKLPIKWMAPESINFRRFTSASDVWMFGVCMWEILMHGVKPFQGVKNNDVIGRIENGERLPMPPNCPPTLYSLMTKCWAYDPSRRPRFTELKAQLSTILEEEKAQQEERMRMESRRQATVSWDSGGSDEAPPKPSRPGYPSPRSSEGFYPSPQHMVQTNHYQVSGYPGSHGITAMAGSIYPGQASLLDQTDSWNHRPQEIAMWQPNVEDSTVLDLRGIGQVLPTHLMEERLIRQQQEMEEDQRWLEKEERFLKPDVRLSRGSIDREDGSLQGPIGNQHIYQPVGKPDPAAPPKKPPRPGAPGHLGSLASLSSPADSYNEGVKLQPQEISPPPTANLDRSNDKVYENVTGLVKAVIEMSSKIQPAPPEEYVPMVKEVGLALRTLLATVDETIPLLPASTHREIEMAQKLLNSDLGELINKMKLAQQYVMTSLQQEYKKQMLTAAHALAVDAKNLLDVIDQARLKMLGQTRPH
Assay [4] has as its system Fibrinogen (Alexa647-labelled). As to the kind of experiment: fibrinogen binders on compound microarrays, profiling panel, artefact control for SMM control-protein annotation, biochemical, small-molecule microarray, 635/667 nm fluorescence (AID 1131).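 Also: z-score merges 667 nm fluorescence with per-spot signal-to-noise over triplicate slides.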 The note with it: fibrinogen-A647 binding fluorescence, higher = more signal.
For assay [5], the target named is Follistatin (Homo sapiens) (UniProt P19883). As to the kind of experiment: follistatin binders on small-molecule microarrays, primary screen, biochemical, small-molecule microarray, 635/667 nm fluorescence (AID 1132). The note with it: FST binding, 635 nm fluorescence, higher = more signal.
Sequence of Follistatin (Homo sapiens) (P19883 whole entry, looked up): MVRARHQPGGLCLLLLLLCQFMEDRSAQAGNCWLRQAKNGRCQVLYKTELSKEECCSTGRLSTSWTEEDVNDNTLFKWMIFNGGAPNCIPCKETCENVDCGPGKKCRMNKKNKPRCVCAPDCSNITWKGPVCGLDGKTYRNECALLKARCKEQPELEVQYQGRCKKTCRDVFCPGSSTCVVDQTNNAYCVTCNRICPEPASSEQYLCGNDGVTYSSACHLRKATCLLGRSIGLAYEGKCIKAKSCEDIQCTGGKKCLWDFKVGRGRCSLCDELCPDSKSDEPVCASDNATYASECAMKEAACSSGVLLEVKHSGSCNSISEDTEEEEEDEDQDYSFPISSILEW
The target of assay [6] is Fibroblast growth factor 2 (Homo sapiens) (UniProt P09038). In words: FGF2 binders on small-molecule microarrays, primary screen, biochemical, small-molecule microarray, 635/667 nm fluorescence (AID 1133). Conditions: small-molecule microarray binding, FGF2, fluorescence 635/667; higher = more signal.
Sequence of Fibroblast growth factor 2 (Homo sapiens) (P09038 whole entry, looked up): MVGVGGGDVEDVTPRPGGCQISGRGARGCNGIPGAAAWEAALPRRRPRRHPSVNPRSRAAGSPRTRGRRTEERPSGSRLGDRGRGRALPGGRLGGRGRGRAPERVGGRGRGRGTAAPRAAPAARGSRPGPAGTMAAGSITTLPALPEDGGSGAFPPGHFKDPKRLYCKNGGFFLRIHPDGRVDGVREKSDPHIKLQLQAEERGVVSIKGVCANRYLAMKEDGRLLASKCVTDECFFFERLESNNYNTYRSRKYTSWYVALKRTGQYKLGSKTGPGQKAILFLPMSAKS
Assay [7] is described as follows: mitochondrial membrane potential change in A549 cells, profiling panel, cell-based, JC-1 fluorescence, basal, 24 h, 100 nL (AID 1138).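 Also: A549 lung adenocarcinoma cells under basal conditions with no added stimulus; test concentration not given here.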 Conditions: higher = more signal.
A further assay relates to Lefty1. In words: Lefty1 binders on small-molecule microarrays, primary screen, biochemical, small-molecule microarray, 635/667 nm fluorescence (AID 1139). Conditions: small-molecule microarray binding, fluorescence 635/667; higher = more signal.
The subject of assay [8] is wheat germ agglutinin (Triticum aestivum), Alexa647-labelled. In words: wheat germ agglutinin binders on compound microarrays, profiling panel, artefact control for SMM control-protein annotation, biochemical, small-molecule microarray, 635/667 nm fluorescence (AID 1140).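 Also: score merges 667 nm feature emission with signal to noise over triplicate slides.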 Conditions: WGA-A647 binding, 635 nm fluorescence, higher = more signal.
The target of assay [9] is Luciferin 4-monooxygenase (Photinus pyralis) (UniProt P08659). As to the kind of experiment: firefly luciferase enzyme inhibitors, primary screen, biochemical, luminescence, purified enzyme, 2006 set (AID 1141).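 Also: cell-free assay with purified firefly luciferase at 100 ng per well in PBS; test concentration not given here.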 Conditions: SteadyGlo luminescence, 30 min, higher = more signal, called active from +8 up or from −8 down.
Sequence of Luciferin 4-monooxygenase (Photinus pyralis) (P08659 whole entry, looked up): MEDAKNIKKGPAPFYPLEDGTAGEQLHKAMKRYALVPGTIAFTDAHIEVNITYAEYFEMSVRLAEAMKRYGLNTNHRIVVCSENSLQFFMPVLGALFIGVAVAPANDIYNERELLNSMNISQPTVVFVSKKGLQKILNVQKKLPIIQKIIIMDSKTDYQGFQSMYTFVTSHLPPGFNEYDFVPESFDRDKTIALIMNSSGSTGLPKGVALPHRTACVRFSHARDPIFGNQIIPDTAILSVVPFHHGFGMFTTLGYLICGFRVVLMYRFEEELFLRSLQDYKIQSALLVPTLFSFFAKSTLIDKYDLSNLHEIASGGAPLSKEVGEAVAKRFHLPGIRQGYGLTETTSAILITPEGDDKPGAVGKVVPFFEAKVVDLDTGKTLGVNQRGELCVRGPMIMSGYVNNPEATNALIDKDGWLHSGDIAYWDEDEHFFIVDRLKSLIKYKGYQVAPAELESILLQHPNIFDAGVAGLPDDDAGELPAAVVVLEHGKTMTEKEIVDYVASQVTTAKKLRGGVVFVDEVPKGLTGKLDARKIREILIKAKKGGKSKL
The subject of assay [10] is Wnt5a (protein binding on small-molecule microarray). As to the kind of experiment: Wnt5a binders on small-molecule microarray, primary screen, biophysical, 635/667 nm fluorescence (AID 1142).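 Also: fluorescence read at 667 nm with signal to noise per printed feature.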 Conditions: 635 nm fluorescence, higher = more signal.
A short description of assay [11]: cell viability in Huh7 cells, primary screen, cytotoxicity control for HCV replication inhibitor project, CellTiter-Glo luminescence, basal, 48 h (AID 1143).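 Also: Huh7 hepatoma cells carrying a hepatitis C replication reporter with no stimulus; test concentration not given here.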 Conditions: Huh7 HCV replicon, higher = more signal, called active from +8 up or from −8 down. On the technique in general: ATP-based viability assays read luminescence as a measure of living cells.
A short description of assay [12]: P. aeruginosa biofilm formation inhibitors, primary screen, PAO1 strain, BacTiter-Glo luminescence, LB-PBS (AID 1144). Conditions: 12 h, higher = more signal.
The nature of assay [13]: CREB reporter modulators without forskolin, primary screen, cell-based, PC12, CRE-LacZ reporter, unstimulated (AID 1145). The note with it: no forskolin, luminescence, 4.5 h, higher = more signal, called active from +8 up or from −8 down.
Assay [14] is described as follows: CREB reporter modulators under forskolin, primary screen, cell-based, PC12, CRE-LacZ reporter, forskolin-stimulated (AID 1146).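 Also: PC12 cells with 6xCRE LacZ reporter stimulated by forskolin 10 µM; beta-galactosidase reporter signal reflecting CREB driven transcription.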 The note with it: luminescence, 4.5 h, higher = more signal, called active from +8 up or from −8 down.
In assay [15] the target is Streptavidin (Streptomyces avidinii) (UniProt P22629). As to the kind of experiment: streptavidin binders on small-molecule microarray, primary screen, artefact control for SMM compound annotation, biophysical, 635/667 nm fluorescence (AID 1147).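 Also: signal reflects streptavidin binding to arrayed compounds as a control protein.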 Conditions: streptavidin binding, higher = more signal.
Sequence of Streptavidin (Streptomyces avidinii) (P22629 whole entry, looked up): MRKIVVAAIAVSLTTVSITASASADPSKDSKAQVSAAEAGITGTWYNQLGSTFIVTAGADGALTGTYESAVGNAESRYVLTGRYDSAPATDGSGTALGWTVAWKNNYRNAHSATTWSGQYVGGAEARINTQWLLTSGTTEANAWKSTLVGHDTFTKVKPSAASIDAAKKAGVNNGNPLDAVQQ
Assay [16] in a line: small-molecule binders of probe aInhba, primary screen, biochemical, small-molecule microarray, 635/667 nm fluorescence (AID 1148).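 Also: score merges 667nm spot fluorescence with signal-to-noise for antibody binding to printed compounds.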 Conditions: higher = more signal.
The target in assay [17] is Torsin-1A (Homo sapiens) (UniProt O14656). As to the kind of experiment: torsin A binders from cell lysate, primary screen, small-molecule microarray, wild-type, 635/667 nm (AID 1149). The note with it: COS7 hTOR1A-WT lysate, 635 nm fluorescence, higher = more signal.
Sequence of Torsin-1A (Homo sapiens) (O14656 whole entry, looked up): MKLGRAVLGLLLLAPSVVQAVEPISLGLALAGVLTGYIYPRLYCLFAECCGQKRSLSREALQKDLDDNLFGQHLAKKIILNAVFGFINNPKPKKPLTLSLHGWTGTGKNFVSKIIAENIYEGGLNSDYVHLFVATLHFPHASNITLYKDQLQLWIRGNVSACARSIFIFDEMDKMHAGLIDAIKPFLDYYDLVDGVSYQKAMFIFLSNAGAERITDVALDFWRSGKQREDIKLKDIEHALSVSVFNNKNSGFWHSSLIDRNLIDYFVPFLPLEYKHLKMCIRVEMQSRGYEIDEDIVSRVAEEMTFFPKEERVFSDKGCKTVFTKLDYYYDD
For assay [18] the target is unchanged. As to the kind of experiment: small-molecule binders of mutant TOR1A in lysate, primary screen, cell lysate, small-molecule microarray, COS7 lysate, 635/667 nm fluorescence (AID 1150).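 Also: score pools 667 nm emission and signal to noise measuring lysate protein binding.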 The note with it: COS7 hTOR1A mutant lysate, 635 nm fluorescence, higher = more signal.
Assay [19] deals with Sonic hedgehog protein (Shh). In words: small-molecule binders of Shh protein, primary screen, biochemical, small-molecule microarray, 635/667 nm fluorescence (AID 1151).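 Also: Shh protein binding to compounds spotted on small-molecule microarray slides; score combines spot fluorescence intensity with signal-to-noise across triplicate slides.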 Conditions: small-molecule microarray binding, 635 nm fluorescence; higher = more signal.

Structures are written as SMILES. Calls of active or inactive are those of the source. Unless noted, no rule for the calls is given here.

For the compound `C=CCN1Cc2ccccc2C[C@@]2(COC(c3ccc(OCCCO)cc3)=N2)C1=O`, the composite z-score in [1] stood at 0.131; in assay [2] it was 1.2; in assay [3], 0.92; in assay [4] it was 0.526; in assay [5] it was 1.15; in assay [6] it was 0.788. For the same compound, the composite z-score was 0.374 in the assay on Lefty1; 0.41 in assay [8]; 0.253 in [10]; 0.112 in assay [15]; 0.185 in assay [16]; 0.729 in the assay with Torsin-1A (Homo sapiens) [17]. In addition, the composite z-score was 0.827 with Torsin-1A (Homo sapiens) [18] and 0.521 in assay [19]. For the same compound, the z-score was 1.67 in assay [7]; -1.62 (inactive) in assay [9]; -2.99 (inactive) in assay [11]; -0.547 (inactive) in [12]; 3.21 (inactive) in assay [13]; -1.41 (inactive) in assay [14].
Take `O=C1[C@H]2C=C(Br)[C@H](C[C@@H]2OCCOCCO)[C@@]12CO2`: the composite z-score in assay [1] was 0.141; in [2] it was 0.314; in assay [3] it was -0.0415; in assay [4], 0.138; in assay [5] it was -0.864; in [6] it was 0.179. Also, the composite z-score is 0.199 with Lefty1; -0.0695 in [8]; 0.268 in [10]; 0.138 in [15]; -0.118 in assay [16]; -0.428 with Torsin-1A (Homo sapiens) [17]. Also, the composite z-score is -0.385 in the assay with Torsin-1A (Homo sapiens) [18] and 0.0806 in [19]. The z-score in assay [7] was -0.271; in assay [9], 0.582 (inactive); in assay [11], 0.808 (inactive); in assay [12], 0.199 (inactive); in assay [13], -1.23 (inactive); in assay [14] it was 1.6 (inactive).
As to `C=CCN1Cc2ccccc2C[C@]2(N=C(c3ccc(OCCCO)cc3)O[C@@H]2c2ccccc2)C1=O`, the composite z-score in assay [1] came to 1.66; in [2] it was 1.12; in assay [3], 0.692; in assay [4], 0.441; in assay [5], 1.36; in assay [6] it was 1.76. For the same compound, the composite z-score with Lefty1 was 0.706; in assay [8], 0.436; in assay [10] it was 0.469; in [15] it was -0.138; in assay [16], 0.167; with Torsin-1A (Homo sapiens) [17] it was 0.821. The composite z-score with Torsin-1A (Homo sapiens) [18] is 1.15; in [19] it was 1.81. Also, the z-score in [7] is 1.21; in assay [9], -1.87 (inactive); in assay [11], -4.28 (inactive); in [12], -0.066 (inactive); in assay [13], 1.64 (inactive); in assay [14], -1.28 (inactive).
In the case of `CN1C(=O)C2C=CC(C(O)c3ccc(Br)cc3)N(Nc3ccccc3)C2C1=O` (stereo not given), the composite z-score in assay [1] is -0.233; in assay [2], -0.426; in assay [3], 0.1; in assay [4], -0.23; in assay [5], -1.12; in assay [6], -1.22. The composite z-score with Lefty1 was -1.33; in assay [8], 0.387; in assay [10], -0.323; in [15], -0.524; in [16], -0.0523; in the assay with Torsin-1A (Homo sapiens) [17], 0.24. Further, the composite z-score in the assay with Torsin-1A (Homo sapiens) [18] was 0.828; in [19], -1.09. In addition, the z-score in [7] is -0.101; in assay [9], -1.11 (inactive); in [11], 1.06 (inactive); in [12], -0.595 (inactive); in assay [13] it was 1.6 (inactive); in assay [14] it was 0.127 (inactive).
For `C=CCC(OC(C)=O)[C@@H]1[C@@H](N(Cc2cc3ccccc3o2)C(=O)c2ccc(-c3ccccc3)cc2)c2cc(OCCCO)ccc2N1C(=O)Cc1ccc2ccccc2c1` (stereo not given in full), the composite z-score was 0.708 in assay [1]; -0.321 in assay [2]; -0.0252 in assay [3]; 0.186 in assay [4]; 0.386 in assay [5]; -0.0741 in assay [6]. Besides, the composite z-score in the assay on Lefty1 is -0.0934; in assay [8] it was 0.34; in [10], -0.172; in [15], 0.0693; in assay [16], 0.0963; in the assay with Torsin-1A (Homo sapiens) [17], -0.635. Also, the composite z-score with Torsin-1A (Homo sapiens) [18] was -0.0864; in assay [19], -0.076. Besides, the z-score in assay [7] is 1.33; in assay [9], -0.729 (inactive); in assay [11], 0.0758 (inactive); in [12], 0.19 (inactive); in assay [13], 1.85 (inactive); in assay [14], 0.874 (inactive).
